What all share (settings): mRNA level, 48 h; actives raise or lower the signal
Read-out in test [1]: ABC Transporter (ABCC3), ABCC3 (gene 8714)
Briefly: LTEA_HepaRG_ABCC3: Life Technologies and Expression Analysis (LTEA) Assay for ABC Transporter (ABCC3) using HepaRG (AID 2283462). In short, it runs like this: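 HepaRG cells in serum-free induction medium were exposed for 48 h in duplicate to 8-point half-log concentrations topping at 100 uM in 0.5% DMSO. ABCC3 mRNA was measured by qRT-PCR normalized to ACTB, GAPDH and POLR2A, with bidirectional fitting versus DMSO.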

Read-out in test [2]: ABC Transporter (ABCB11), ABCB11 (gene 8647)
Nature of the test: LTEA_HepaRG_ABCB11: Life Technologies and Expression Analysis (LTEA) Assay for ABC Transporter (ABCB11) using HepaRG (AID 2283463). The essentials:
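ABCB11 transcript levels are read by Fluidigm TaqMan qRT-PCR after 48 h chemical treatment of human HepaRG cells. Concentrations span 100 uM downward in half-log steps with 0.5% DMSO; gain or loss is fitted against DMSO controls.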

Read-out in test [3]: Broad substrate specificity ATP-binding cassette transporter ABCG2 (Homo sapiens) (UniProt Q9UNQ0)
Nature of the test: LTEA_HepaRG_ABCG2: Life Technologies and Expression Analysis (LTEA) Assay for ABC Transporter (ABCG2) using HepaRG (AID 2283465). The essentials:
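Read-out is ABCG2 mRNA induction or loss quantified by qRT-PCR after 48 h chemical treatment of human HepaRG cells, normalized to three housekeeping genes. Concentrations reached 100 uM top in half-log steps; fitting was bidirectional against 0.5% DMSO.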

Read-out in test [4]: ATP-citrate lyase (ACLY), ACLY (gene 47)
Briefly: LTEA_HepaRG_ACLY: Life Technologies and Expression Analysis (LTEA) Assay for ATP-citrate lyase (ACLY) using HepaRG (AID 2283466). The essentials: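 HepaRG, 48 h exposure, 8-pt half-log dilutions (top 100 uM), 0.5% DMSO. Readout: ACLY mRNA, TaqMan qRT-PCR, housekeeping-normalized (ACTB/GAPDH/POLR2A). Bidirectional curve fit vs DMSO.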

Read-out in test [5]: Peroxisomal acyl-coenzyme A oxidase 1 (ACOX1) gene, ACOX1 (gene 51)
Nature of the test: LTEA_HepaRG_ACOX1: Life Technologies and Expression Analysis (LTEA) Assay for Peroxisomal acyl-coenzyme A oxidase 1 (ACOX1) gene using HepaRG (AID 2283467). In short, it runs like this: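 Measured by qRT-PCR against three housekeeping genes: ACOX1 transcript change in human HepaRG cells after 48 h dosing. Concentrations ran up to 100 uM in half-log steps. Curves were fitted bidirectionally relative to 0.5% DMSO.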

Read-out in test [6]: Alkaline Phosphatase, Placental (ALPP) gene, ALPP (gene 250)
Nature of the test: LTEA_HepaRG_ALPP: Life Technologies and Expression Analysis (LTEA) Assay for Alkaline Phosphatase, Placental (ALPP) gene using HepaRG (AID 2283468). In short, it runs like this:
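Differentiated human HepaRG cells were plated and cultured 48 h, then exposed in duplicate for 48 h in serum-free induction medium to eight half-log concentrations from 100 uM in 0.5% DMSO. ALPP mRNA was measured by TaqMan qRT-PCR, normalized to ACTB, GAPDH, POLR2A.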

Read-out in test [7]: Bcl-2 (BAX) gene, BAX (gene 581)
Briefly: LTEA_HepaRG_BAX: Life Technologies and Expression Analysis (LTEA) Assay for Bcl-2 (BAX) gene using HepaRG (AID 2283470). In short, it runs like this: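 Concentration-response endpoint fitted in both directions relative to 0.5% DMSO vehicle. Human HepaRG cultures receive test chemicals for 48 h at up to 100 uM; BAX mRNA is quantified by qRT-PCR against housekeeping genes.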

Read-out in test [8]: Alpha-fetoprotein (AFP) gene, AFP (gene 174)
Nature of the test: LTEA_HepaRG_AFP: Life Technologies and Expression Analysis (LTEA) Assay for Alpha-fetoprotein (AFP) gene using HepaRG (AID 2283472). In short, it runs like this:
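After a 48 h plating period, cells are moved to serum-free induction medium and dosed in duplicate (100 uM maximum, half-log dilutions, 0.5% DMSO) for another 48 h. Total RNA goes to TaqMan qRT-PCR; AFP signal is housekeeping-normalized.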

Read-out in test [9]: BCL2L11 (gene 10018)
Nature of the test: LTEA_HepaRG_BCL2L11: Life Technologies and Expression Analysis (LTEA) Assay for Bcl-2 (BCL2L11) gene using HepaRG (AID 2283473). The essentials: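 Differentiated human HepaRG cells in serum-free induction medium were exposed in duplicate for 48 h to eight concentrations (top 100 uM, half-log steps, 0.5% DMSO). BCL2L11 mRNA was quantified by TaqMan qRT-PCR, normalized to ACTB/GAPDH/POLR2A, bidirectional fit versus DMSO.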

Read-out in test [10]: Apoptosis regulator Bcl-2 (Homo sapiens) (UniProt P10415)
Nature of the test: LTEA_HepaRG_BCL2: Life Technologies and Expression Analysis (LTEA) Assay for Bcl-2 gene using HepaRG (AID 2283475). The essentials:
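Expression change of BCL2 mRNA in HepaRG after 48 h dosing, quantified by TaqMan qRT-PCR against three endogenous controls. Concentration-response used eight points up to 100 uM, vehicle 0.5% DMSO.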

Read-out in test [11]: Bcl-2 (BID) gene, BID (gene 637)
Nature of the test: LTEA_HepaRG_BID: Life Technologies and Expression Analysis (LTEA) Assay for Bcl-2 (BID) gene using HepaRG (AID 2283476). The essentials: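 Gain or loss of BID expression is fitted relative to 0.5% DMSO vehicle. Human HepaRG liver cells received a 48 h chemical exposure over an eight-point concentration range.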

Read-out in test [12]: Caspase-3 (Homo sapiens) (UniProt P42574)
Nature of the test: LTEA_HepaRG_CASP3: Life Technologies and Expression Analysis (LTEA) Assay for cysteine-aspartic acid protease (CASP3) using HepaRG (AID 2283477). The essentials: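 Differentiated human HepaRG cells in serum-free induction medium were exposed 48 h to 8-point half-log concentrations from 100 uM (0.5% DMSO vehicle). CASP3 mRNA was measured by qRT-PCR, normalised to ACTB, GAPDH and POLR2A, with bidirectional fitting against DMSO.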

Read-out in test [13]: Cytochrome P450 (CYP24A1), CYP24A1 (gene 1591)
Nature of the test: LTEA_HepaRG_CYP24A1: Life Technologies and Expression Analysis (LTEA) Assay for Cytochrome P450 (CYP24A1) using HepaRG (AID 2283478). In short, it runs like this: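 Differentiated HepaRG cells, pre-cultured 48 h, were exposed in duplicate for 48 h in serum-free induction medium to 8 half-log concentrations (top 100 uM, 0.5% DMSO). CYP24A1 mRNA was quantified by TaqMan qRT-PCR, normalized to ACTB/GAPDH/POLR2A, fitted bidirectionally versus DMSO.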

Read-out in test [14]: Cytochrome P450 (CYP1A2), CYP1A2 (gene 1544)
Nature of the test: LTEA_HepaRG_CYP1A2: Life Technologies and Expression Analysis (LTEA) Assay for Cytochrome P450 (CYP1A2) using HepaRG (AID 2283479). The essentials:
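Differentiated human HepaRG cells in serum-free induction medium were exposed in duplicate for 48 h to 8-point half-log concentrations up to 100 uM in 0.5% DMSO. CYP1A2 mRNA measured by qRT-PCR, normalized to ACTB, GAPDH, POLR2A; bidirectional fit vs DMSO.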

Read-out in test [15]: cysteine-aspartic acid protease (CASP8), CASP8 (gene 841)
Briefly: LTEA_HepaRG_CASP8: Life Technologies and Expression Analysis (LTEA) Assay for cysteine-aspartic acid protease (CASP8) using HepaRG (AID 2283480). The essentials:
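HepaRG, 48 h exposure, duplicate wells; 8 conc, half-log from 100 uM, 0.5% DMSO. Serum-free induction medium. CASP8 mRNA by TaqMan qRT-PCR, norm. ACTB/GAPDH/POLR2A; gain/loss fitted vs DMSO.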

Read-out in test [16]: adenosine kinase (ADK) gene, ADK (gene 132)
Nature of the test: LTEA_HepaRG_ADK: Life Technologies and Expression Analysis (LTEA) Assay for adenosine kinase (ADK) gene using HepaRG (AID 2283471). The essentials: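 Read-out is ADK transcript level measured by qRT-PCR and normalised to three housekeeping genes. Cells are human HepaRG, dosed for 48 h at up to 100 uM in 0.5% DMSO. Gain or loss of signal is fitted against DMSO controls.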

Read-out in test [17]: Apolipoprotein A-V (APOA5) gene, APOA5 (gene 116519)
Nature of the test: LTEA_HepaRG_APOA5: Life Technologies and Expression Analysis (LTEA) Assay for Apolipoprotein A-V (APOA5) gene using HepaRG (AID 2283474). In short, it runs like this:
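Differentiated human HepaRG cells were exposed in duplicate for 48 h to eight half-log concentrations from 100 uM in 0.5% DMSO. APOA5 mRNA was quantified by TaqMan qRT-PCR, normalized to ACTB, GAPDH and POLR2A, and fitted bidirectionally against DMSO.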

Read-out in test [18]: ABC Transporter (ABCC2), ABCC2 (gene 1244)
Nature of the test: LTEA_HepaRG_ABCC2: Life Technologies and Expression Analysis (LTEA) Assay for ABC Transporter (ABCC2) using HepaRG (AID 2283464). In short, it runs like this: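 HepaRG cells were plated 48 h, switched to serum-free induction medium, then exposed in duplicate for 48 h to 8 concentrations (top 100 uM, half-log steps, 0.5% DMSO). ABCC2 mRNA was measured by qRT-PCR normalized to ACTB/GAPDH/POLR2A; bidirectional fitting versus DMSO.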

Read-out in test [19]: Bcl-2 (BAD) gene, BAD (gene 572)
Nature of the test: LTEA_HepaRG_BAD: Life Technologies and Expression Analysis (LTEA) Assay for Bcl-2 (BAD) gene using HepaRG (AID 2283469). The essentials:
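BAD transcript change, measured by qRT-PCR against three housekeeping genes and fitted in both directions relative to 0.5% DMSO, after 48 h chemical treatment of human HepaRG liver cells at concentrations up to 100 uM.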

Activity calls are given as the source filed them. Rule for the calls: active = hit-call score of the fitted dose curve at least 0.9, where 1 is the maximum; inactive = score below 0.9.

Apoptosis regulator Bcl-2 (Homo sapiens), sequence (P10415 whole entry, looked up): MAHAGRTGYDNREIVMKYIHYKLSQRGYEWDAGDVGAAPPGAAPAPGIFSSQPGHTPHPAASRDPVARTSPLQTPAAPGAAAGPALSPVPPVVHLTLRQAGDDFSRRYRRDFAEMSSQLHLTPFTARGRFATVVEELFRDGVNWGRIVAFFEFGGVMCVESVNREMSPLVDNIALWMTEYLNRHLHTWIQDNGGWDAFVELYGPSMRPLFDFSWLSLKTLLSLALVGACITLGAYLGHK
Broad substrate specificity ATP-binding cassette transporter ABCG2 (Homo sapiens), sequence (Q9UNQ0 whole entry, looked up): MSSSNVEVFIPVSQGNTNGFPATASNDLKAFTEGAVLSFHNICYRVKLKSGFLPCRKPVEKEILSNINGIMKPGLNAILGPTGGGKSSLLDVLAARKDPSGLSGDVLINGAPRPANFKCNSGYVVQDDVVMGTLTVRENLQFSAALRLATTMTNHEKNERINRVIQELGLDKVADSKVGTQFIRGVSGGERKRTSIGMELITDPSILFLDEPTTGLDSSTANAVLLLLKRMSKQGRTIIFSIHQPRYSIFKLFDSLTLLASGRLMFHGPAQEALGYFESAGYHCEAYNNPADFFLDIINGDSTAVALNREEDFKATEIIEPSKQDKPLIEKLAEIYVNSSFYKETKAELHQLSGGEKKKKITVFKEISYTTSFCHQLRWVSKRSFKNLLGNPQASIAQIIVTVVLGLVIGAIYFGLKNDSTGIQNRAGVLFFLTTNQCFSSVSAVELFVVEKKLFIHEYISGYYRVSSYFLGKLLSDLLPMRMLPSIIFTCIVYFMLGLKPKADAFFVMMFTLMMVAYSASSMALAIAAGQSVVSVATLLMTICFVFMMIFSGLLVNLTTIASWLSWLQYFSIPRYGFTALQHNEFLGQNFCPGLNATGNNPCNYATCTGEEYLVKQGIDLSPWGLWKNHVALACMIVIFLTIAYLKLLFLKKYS
Caspase-3 (Homo sapiens), sequence (P42574 whole entry, looked up): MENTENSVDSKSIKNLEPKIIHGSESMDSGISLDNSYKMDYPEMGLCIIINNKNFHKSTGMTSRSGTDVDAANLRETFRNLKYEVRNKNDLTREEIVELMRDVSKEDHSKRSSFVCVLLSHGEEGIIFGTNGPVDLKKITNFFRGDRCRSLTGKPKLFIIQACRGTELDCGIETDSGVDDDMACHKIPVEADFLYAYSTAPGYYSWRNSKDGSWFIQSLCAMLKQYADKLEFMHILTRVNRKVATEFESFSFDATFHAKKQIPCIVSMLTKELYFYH

Turning to `COc1cc(C(C)C)c2c(c1)S(=O)(=O)N(COc1cc(=O)n3cccc(OCCN4CCCCC4)c3n1)C2=O`, the AC50 in [1] was 22.1 µM (active); in test [2], 17.5 µM (active); in test [3] it was 20.9 µM (active); in test [5], 19.8 µM (active); in test [6], 6.3 µM (active); in test [8], 19.5 µM (active). Besides, the AC50 in test [10] is 22.1 µM (active); in test [14] it was 20.2 µM (active). For the same compound, the compound was classed as inactive in [4], in test [7], in [9], in [11], in test [12] and in test [13]. The compound was called inactive in test [15].

With `CCCCCCCCN(C)C`, the compound was classed as inactive in [1], in test [2], in test [3], in [4], in test [5] and in test [6]. The compound was called inactive in test [7], in test [16], in test [8], in test [9], in [17] and in test [10]. The call in [11], in test [12], in [13], in test [14] and in test [15] was inactive.

Turning to `C[C@@H](Oc1ccc(CNC(=O)c2cccnc2Oc2ccc3c(c2)OCO3)c(F)c1)C(=O)O`, the result in test [1], in test [2], in [18], in test [3], in [4] and in test [5] was inactive. Besides, the result in test [6], in test [7], in test [16], in test [8], in test [9] and in test [10] was inactive. The compound was called inactive in [11], in [12], in [13], in test [14] and in test [15].

Take `O=C(O)c1cccc(C(=O)O)c1`: the outcome in test [1], in test [2], in [18], in test [3], in test [4] and in test [5] was inactive. Further, the compound was classed as inactive in [6], in test [7], in test [8], in test [9], in test [10] and in test [11]. Moreover, the compound was classed as inactive in [12], in test [13] and in test [15]. Further, the AC50 in test [14] was 82.6 µM (active).

For `NC(N)=O`, the call in test [1], in test [2], in test [3], in test [4], in test [5] and in [6] was inactive. The call in [19], in test [7], in [8], in test [9], in test [17] and in test [10] was inactive. Moreover, the call in test [11], in test [12], in [13], in [14] and in test [15] was inactive.

The term AC50 denotes the midpoint of the concentration-response curve, whichever way the signal moves.

For the origin of these results see PubChem BioAssay (EPA / NIEHS).
